The supplement of paper PMC6805474

Legend:
[1] = tested on: Schistosoma mansoni schistosomula (LE); experiment: XTT viability relative to DMSO control; higher = more viable (less active); settings: 72 h; 10 µM
Method: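 XTT/PMS was then added for a further 24 h (72 h total) and A450 was read. % viability = (sample - heat-killed control)/(DMSO control - heat-killed control) x 100, from duplicate wells in two independent experiments.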

[2] = tested on: Schistosoma mansoni schistosomula (NMRI); experiment: phenotypic severity score (0-4); higher = more antischistosomal effect, active = 2 or more; settings: 10 µM
[3] = tested on: Schistosoma mansoni schistosomula (Liberian); experiment: drug effect (1 - score/DMSO control score) (fraction); higher = more antischistosomal effect, active = 0.5 or more; extreme values may be limits of the assay; settings: 10 µM
How it was run: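 A plate was valid only if its 0.1% DMSO wells averaged a score of at least 2. Those wells ran beside duplicate wells in which 50 Liberian-strain Schistosoma mansoni schistosomula each, transformed mechanically from cercariae and pre-incubated at least 12 h, met 10 µM compound in Medium 199 with 5% FCS at 37 °C, 5% CO2. Scoring was visual at 10× at 24, 48 and 72 h, from 3 (normal) to 0 (dead) in quarter-point steps. Drug effect was derived from the mean test-well score against the mean DMSO-well score, with negatives set to zero.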
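Wherever phenotypic severity score (0-4) is given: visual microscopic scoring of shape, motility and density changes versus 0.5% DMSO solvent controls, one point per descriptor, degeneracy or death scored 4, mean of duplicate wells.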

SMILES	XTT viability [1] [%]	phenotypic severity score ([2]; 24 h)	phenotypic severity score ([2]; 48 h)	phenotypic severity score ([2]; 72 h)	drug effect ([3]; 24 h)	drug effect ([3]; 48 h)	drug effect ([3]; 72 h)
CCCCOC(=O)Nc1cc2nc(C3CCCCC3)[nH]c2cc1N1CCCC1	132	3 (active)	4 (active)	4 (active)	0.15 (inactive)	0.389 (inactive)	0.562 (active)
CC1CS(=O)(=O)CCN1/N=C/c1ccc([N+](=O)[O-])o1 (stereo unspecified)	224	0 (inactive)	0 (inactive)	0 (inactive)	0.3 (inactive)	0.278 (inactive)	0.625 (active)
CCN(CC)C(=O)N1CCN(C)CC1	95.5	0 (inactive)	0 (inactive)	0 (inactive)	0.15 (inactive)	0.222 (inactive)	0.375 (inactive)
CC(=O)NCC1CN(c2ccc(-c3ccc(CNCc4cn[nH]n4)cc3)c(F)c2)C(=O)O1 (stereo unspecified)	108	0 (inactive)	0 (inactive)	0 (inactive)	0.05 (inactive)	0.0556 (inactive)	< 0 (inactive)
N#Cc1ccc(-c2ccc(OCC(N)=O)cc2)cc1	73.9	0 (inactive)	1 (inactive)	0 (inactive)	0.182 (inactive)	0.2 (inactive)	0.127 (inactive)
C[C@H](c1ccc2c(c1)CCCC2)N(C)c1ncc2c(N)nc(N)nc2n1	39.1	0 (inactive)	0 (inactive)	0 (inactive)	0.2 (inactive)	0.278 (inactive)	0.438 (inactive)
c1coc(CNc2nc(N3CCCCC3)nc3ccccc23)c1	99.5	3 (active)	2 (active)	4 (active)	1 (active)	1 (active)	1 (active)
COc1ccc(N(CCc2cccc(C)n2)C(=O)C2CCCCC2)cc1	88.7	0 (inactive)	2 (active)	1 (inactive)	0.15 (inactive)	0.2 (inactive)	0.111 (inactive)
O=C(NCCN1CCCC1)c1cc(NCCCCN2CCC(F)(F)CC2)nc2ccc(Cl)cc12	86.9	2 (active)	4 (active)	4 (active)	0.3 (inactive)	0.389 (inactive)	0.562 (active)
Nc1nccc2ccc(Oc3ccncc3)cc12	152	0 (inactive)	0 (inactive)	0 (inactive)	0.1 (inactive)	0.222 (inactive)	0.375 (inactive)
O=C(Nc1ccnc(-c2cccnc2)n1)c1cc(C(F)(F)F)cc(C(F)(F)F)c1	91	0 (inactive)	0 (inactive)	0 (inactive)	0.1 (inactive)	0.0811 (inactive)	0.111 (inactive)
Cc1nnc(NC(=O)c2cn(-c3ccccc3)nc2-c2ccccc2C)o1	56.8	1 (inactive)	1 (inactive)	1 (inactive)	< 0 (inactive)	0.0811 (inactive)	0.111 (inactive)
COc1cccc(-n2nnnc2S(=O)(=O)Cc2ccccc2)c1	-7.15	4 (active)	4 (active)	4 (active)	1 (active)	1 (active)	1 (active)
Cc1ccc(NC(=O)c2cc(S(=O)(=O)NC(C)(C)C)ccc2C)nc1	90.2	0 (inactive)	0 (inactive)	0 (inactive)	0.2 (inactive)	0.222 (inactive)	0.375 (inactive)
Clc1ccc(Cl)c(CO[C@H]2CCCC[C@@H]2n2ccnc2)c1	109	0 (inactive)	0 (inactive)	0 (inactive)	0.2 (inactive)	0.167 (inactive)	0.25 (inactive)
CC(=O)NC[C@H]1CN(c2ccc(N3CCSCC3)c(F)c2)C(=O)O1	145	0 (inactive)	0 (inactive)	0 (inactive)	0.136 (inactive)	0.2 (inactive)	0.236 (inactive)
COc1ccc(Cl)cc1NC(=O)CN(C)C(=O)c1cnn(-c2ccccc2)n1	78.4	0 (inactive)	0 (inactive)	0 (inactive)	0.2 (inactive)	0.351 (inactive)	0.389 (inactive)
CC(C(=O)N1CCCC1)N1CCN(S(=O)(=O)c2ccc(C(C)(C)C)cc2)CC1 (stereo unspecified)	109	1 (inactive)	0 (inactive)	0 (inactive)	0.05 (inactive)	0.027 (inactive)	0.0909 (inactive)
CN(C(=O)c1cc2c(-c3cncnc3)cccc2[nH]1)c1ccccc1	102	0 (inactive)	0 (inactive)	0 (inactive)	0.189 (inactive)	0.278 (inactive)	0.375 (inactive)

SMILES	XTT viability [1] [%]	phenotypic severity score ([2]; 24 h)	phenotypic severity score ([2]; 48 h)	phenotypic severity score ([2]; 72 h)	drug effect ([3]; 24 h)	drug effect ([3]; 48 h)	drug effect ([3]; 72 h)
C[C@@H]1[C@H](O)[C@@H](C)/C=C/C=C/C=C/C=C/C=C/C=C/C=C/[C@H](O[C@@H]2O[C@H](C)[C@@H](O)[C@H](N)[C@@H]2O)C[C@@H]2O[C@](O)(C[C@@H](O)C[C@@H](O)[C@H](O)CC[C@@H](O)C[C@@H](O)CC(=O)O[C@H]1C)C[C@H](O)[C@H]2C(=O)O	95	0 (inactive)	0 (inactive)	0 (inactive)	0.136 (inactive)	0.15 (inactive)	0.105 (inactive)
O=C(Nc1cccc(Cl)c1)c1cnc(N2CCN(c3ccncc3)CC2)c(Cl)c1	3.67	2 (active)	4 (active)	4 (active)	0.8 (active)	0.946 (active)	1 (active)
CNc1nnc(Sc2cnn(-c3ccccc3)c(=O)c2Cl)s1	-5.83	4 (active)	4 (active)	4 (active)	1 (active)	1 (active)	1 (active)
NC(=O)c1cc(Br)ccc1OCCOc1ccccc1	110	1 (inactive)	1 (inactive)	2 (active)	< 0 (inactive)	< 0 (inactive)	< 0 (inactive)
O=C(Nc1cccnc1)c1c(O)c2cccc3c2n(c1=O)CC3	118	0 (inactive)	0 (inactive)	0 (inactive)	0.182 (inactive)	0.2 (inactive)	0.0727 (inactive)
COc1ccc(C2=NN(C3CCCCCC3)C(=O)[C@@H]3CC=CC[C@H]23)cc1OCCCCOc1ccc(-c2nn[nH]n2)cc1	31	2 (active)	0 (inactive)	0 (inactive)	0.35 (inactive)	0.568 (active)	0.667 (active)
Cc1ccc(Oc2ccc(NC(=O)CNc3ccccc3N3CCCC3=O)cc2)cc1	77	2 (active)	2 (active)	0 (inactive)	0.2 (inactive)	0.333 (inactive)	0.556 (active)
CC(C)(C)c1ccc(N[C@@H]2CCCC[C@H]2NC(=O)c2ccco2)cc1	117	0 (inactive)	0 (inactive)	0 (inactive)	< 0 (inactive)	< 0 (inactive)	0.111 (inactive)
COc1ccc(C2(C(=O)Nc3ccc(Br)cc3)CCCC2)cc1	91	0 (inactive)	0 (inactive)	1 (inactive)	0.25 (inactive)	0.389 (inactive)	0.5 (active)
CCOc1ccccc1NC(C)C(=O)Nc1cc(C(F)(F)F)ccc1N1CCOCC1 (stereo unspecified)	96	0 (inactive)	0 (inactive)	0 (inactive)	0.15 (inactive)	0.167 (inactive)	0.312 (inactive)
Cc1ccc2nc(C)c(-c3ccn(Cc4ccccc4)n3)n2c1	95.7	3 (active)	4 (active)	4 (active)	< 0 (inactive)	< 0 (inactive)	0.111 (inactive)
CCNC(=O)C(C)Nc1nc(-c2cccnc2)nc2sc(C)c(C)c12 (stereo unspecified)	81.9	0 (inactive)	0 (inactive)	0 (inactive)	< 0 (inactive)	< 0 (inactive)	0.111 (inactive)
Cc1nc(-c2ccccn2)nc(N(C)CCc2ccccc2)c1Cl	20.7	1 (inactive)	4 (active)	4 (active)	< 0 (inactive)	0.189 (inactive)	0.697 (active)
N#CCN(CCCCN1CCN(c2ccc(F)cc2)CC1)C(=O)OCc1ccccc1	118	0 (inactive)	0 (inactive)	0 (inactive)	0.0811 (inactive)	0.111 (inactive)	0.125 (inactive)
COc1ccc(-c2nnc3ccc(-c4cccc(C(C)C)c4)cn23)cc1OC	14.7	0 (inactive)	2 (active)	0 (inactive)	0.1 (inactive)	0.167 (inactive)	0.278 (inactive)
CN1CCCN(C(c2ccccc2)c2ccc(Cl)cc2)CC1 (stereo unspecified)	67.9	0 (inactive)	0 (inactive)	0 (inactive)	0.455 (inactive)	0.05 (inactive)	0.263 (inactive)
COCC(C)NC(=O)CSc1ncnc2sc(-c3ccccc3)cc12 (stereo unspecified)	93.6	0 (inactive)	0 (inactive)	0 (inactive)	0.1 (inactive)	0.135 (inactive)	0.111 (inactive)
COc1ccccc1OCCCCn1c(C2CC2)nc2ccccc21	76	0 (inactive)	0 (inactive)	0 (inactive)	0.136 (inactive)	0.2 (inactive)	0.182 (inactive)
OCCc1ccc(Nc2nccc(-c3nnc4ccccn34)n2)cc1	109	0 (inactive)	1 (inactive)	4 (active)	0.2 (inactive)	0.556 (active)	0.562 (active)
